Test results reported in the supplement of paper PMC7335073.
Whole data set: some 4,100 sequences, median “relative CpG methylation activity (normalised to average over all NNNCGNNN flanks)” near 0.94, cut for the highest 2% near 1.9. What follows is part of a selection rich in the highest values, with near analogues and random picks from the rest.

The sequences below were run against DNMT3B catalytic domain (mouse) (UniProt O88509) (assay: relative CpG methylation activity (normalised to average over all NNNCGNNN flanks) (relative (1 = mean)); higher = more methylation of the central CpG). Conditions: system: in vitro, murine catalytic domain; CpG state: hemimethylated substrate pool; residues: 558-859.
DNMT3B catalytic domain (mouse), sequence (O88509 558-859): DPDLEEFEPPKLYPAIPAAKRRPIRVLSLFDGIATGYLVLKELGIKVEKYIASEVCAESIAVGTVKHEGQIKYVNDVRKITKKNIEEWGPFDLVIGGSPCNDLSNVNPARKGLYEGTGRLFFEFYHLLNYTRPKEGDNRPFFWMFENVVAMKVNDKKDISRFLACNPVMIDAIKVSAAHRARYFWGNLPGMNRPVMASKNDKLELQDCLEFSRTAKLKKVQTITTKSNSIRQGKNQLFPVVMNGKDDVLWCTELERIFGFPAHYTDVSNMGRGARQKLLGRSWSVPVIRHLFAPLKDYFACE
Protocol: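 Deep enzymology: a pool of dsDNA substrates with a central CpG flanked by 10 random nucleotides on each side was methylated by the murine DNMT3A or DNMT3B catalytic domain (0.8 mM SAM, 37 °C, 60 min). Methylation was then read out by hairpin ligation, bisulfite conversion and NGS. Values are the average methylation of each NNNCGNNN context (±3 flanks; the outer flanks are random and averaged over), normalised to the overall mean, so 1 = average activity.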

| Sequence | relative CpG methylation activity |
| --- | --- |
| GTCCGATC | 1.77 |
| TTACGATG | 1.53 |
| CTTCGGGT | 1.33 |
| TTACGAAA | 1.78 |
| CGACGGGG | 0.808 |
| GCCCGGCT | 1.4 |
| GTTCGCAA | 0.436 |
| ATACGGAA | 1.32 |
| ACCCGCGA | 0.371 |
| GTCCGGGC | 1.53 |
| TTACGGGG | 2 |
| TTACGGTC | 2.02 |
| AGTCGTCG | 0.57 |
| TTACGGAC | 1.85 |
| GACCGTCT | 0.495 |
| GCACGCTA | 0.861 |
| CCACGGCT | 1.89 |
| GACCGGGT | 1.03 |
| ACACGATA | 1.75 |
| GGACGCGG | 0.51 |
| CTACGATG | 1.83 |
| GTACGTAC | 1.42 |

| Sequence | relative CpG methylation activity |
| --- | --- |
| CTACGGCC | 1.96 |
| GTACGGCT | 1.56 |
| GCCCGACG | 1.16 |
| TCCCGGCA | 1.62 |
| TTCCGATT | 1.75 |
| ATACGGCA | 2.11 |
| AGGCGTCT | 0.521 |
| CTCCGAGT | 1.99 |
| ACGCGTTG | 0.312 |
| AAGCGTTC | 0.586 |
| AAACGGCT | 1.82 |
| TCTCGCGG | 0.647 |
| GTCCGATG | 1.16 |
| ATCCGTCC | 1.35 |
| CAACGGCC | 1.93 |
| ATACGAGT | 1.92 |
| CTTCGGGC | 2.18 |
| CTCCGGGC | 2.05 |
| CCACGATA | 1.7 |
| CAGCGACC | 0.972 |
| CTTCGAAC | 1.98 |
| CTTCGAAA | 1.57 |

| Sequence | relative CpG methylation activity |
| --- | --- |
| AGGCGCGA | 0.281 |
| TTACGATA | 1.94 |
| ATTCGAGA | 1.83 |
| ATACGGGG | 1.61 |
| ATGCGGCT | 1.55 |
| AGTCGACA | 1.24 |
| TCCCGTTA | 0.532 |
| AAGCGTTT | 0.413 |
| CTCCGGTT | 1.72 |
| TTACGGCA | 2.04 |
| CTACGCCA | 1.78 |
| AAGCGTGC | 0.448 |
| TTTCGGCC | 1.65 |
| ATACGTCC | 1.54 |
| CAACGATA | 1.77 |
| ACGCGTGG | 0.317 |
| GCACGGCC | 1.77 |
| GATCGCTG | 0.405 |
| TTACGAGT | 1.74 |
| AAACGCGC | 1.46 |
| GACCGCAA | 0.281 |
